Growth data for 24 compounds are collected here from PubChem BioAssay (NCI).

What all share (experiment): NCI-60 one-dose screen, 48 h (100 = growth as untreated, 0 = no growth, -100 = all killed)
Conditions in all cases: 10 µM unless noted

Assay [1] has as its system RPMI-8226 leukemia.
For assay [2], the system named is OVCAR-8 ovarian.
Assay [3] deals with OVCAR-5 ovarian.
Assay [4] relates to OVCAR-4 ovarian.
Assay [5] deals with SK-OV-3 ovarian.
In assay [6] the test system is OVCAR-3 ovarian.
Assay [7] has as its system HS 578T breast.
The test system of assay [8] is IGROV1 ovarian.
Assay [9] concerns NCI/ADR-RES ovarian.

The panel holds about 83,000 compounds, 20% with a hit somewhere; the sample as a whole holds those more often.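 Assay: single dose, 48 h. Readout: percent growth (0 = no net growth; negative = cell death). Active: <10.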 Unmarked numbers belong to inactive results. Active and inactive are the calls of the source.

As to `CCCCn1cnc2c(=O)[nH]cnc21`, the growth is 108% in assay [1]; 115% in assay [2]; 98.7% in assay [3]; 113% in assay [4]; 104% in [5]; 113% in assay [6]. Further, the growth in assay [7] was 115%.

Regarding `Cn1c2ccccc2c2nnc(NCCCCO)nc21`, the growth was 69.6% in assay [1]; 100% in assay [2]; 86.5% in assay [3]; 94.6% in [4]; 86.5% in assay [5]; 57.8% in assay [8]. Also, the figures for the growth in [6], in [7] and in assay [9] were 88.6%, 81.6% and 94.3%, respectively.

Regarding `O=CNCCc1ccccc1`, the growth in assay [1] is 102%; in assay [2] it was 102%; in assay [3] it was 97.7%; in [4], 103%; in assay [5] it was 97%; in assay [8], 110%. The figures for the growth in [7] and in [9] were 102% and 106%, respectively.

On to `C[n+]1c(/C=C\C=C\N2CCCCC2)sc2ccccc21`, for which the growth in assay [1] was -30.4% (active); in [2], -17.7% (active); in assay [3] it was 18.2%; in assay [4] it was 16.4%; in [5] it was -3.97% (active); in assay [6], -24.8% (active). Moreover, the growth is 34.5% in assay [7] and 62.5% in assay [9].

Turning to `ClCc1cccc2c(CCl)cccc12`, the growth was 31% in assay [1]; 63.8% in assay [2]; 114% in assay [3]; 94.4% in assay [4]; 83% in assay [5]; 54.9% in [8]. Besides, the growth is 62.7% in assay [6], 98.8% in [7] and 69.2% in assay [9].

Turning to `Cc1cccc(C)c1NC(=S)/N=C\c1c(O)[nH]c(=O)[nH]c1=O`, the growth was 98.3% in assay [1]; 108% in [2]; 109% in assay [3]; 104% in assay [4]; 94% in assay [5]; 101% in assay [8]. Further, the growth in assay [6] is 111%; in assay [7], 92%; in assay [9] it was 108%.

Regarding `CN1C(=O)NC(c2ccc(Cl)cc2)(c2ccc(Cl)cc2)C1=O`, the growth in assay [1] was 84.2%; in [2], 102%; in [3] it was 112%; in [4], 96.4%; in assay [5] it was 115%; in [8], 91%. The growth was 104% in assay [6], 90.4% in assay [7] and 86.8% in [9].

Regarding `Oc1cccnc1CN1CCCC1`, the growth in assay [1] was 100%; in assay [2], 94.7%; in assay [3] it was 97.9%; in assay [4] it was 108%; in assay [5], 103%; in assay [8] it was 102%. The growth is 117% in [6], 104% in assay [7] and 108% in assay [9].

As to `Cc1ccc(N2C(=O)c3cccc4c(N)c(S(=O)(=O)O)cc(c34)C2=O)cc1`, the growth is 104% in assay [1]; 107% in assay [2]; 84.7% in [3]; 117% in [4]; 106% in [5]; 121% in assay [6]. Also, the growth is 106% in [7] and 103% in assay [9].

For the compound `O=C1C=C(c2ccccc2)C(O)(c2ccccc2)C1` (configuration not stated), the growth is 98.1% in [1]; 106% in assay [2]; 93.6% in [3]; 95.7% in assay [4]; 101% in assay [5]; 107% in assay [8]. In addition, the growth in assay [6] was 112%; in [7] it was 109%; in assay [9] it was 104%.

On to `NC(CCl)=NCC12CC3CC(CC(C3)C1)C2`, for which the growth in assay [1] is -50.4% (active); in assay [2], -26.8% (active); in [3], 7.23% (active); in assay [4], 11.3%; in [5] it was 24.2%; in assay [6] it was -21.9% (active). For the same compound, the growth in assay [7] is 47.9%; in [9], 3.54% (active).

On to `O=C(NCc1ccccc1)/C(=C/c1ccccc1)NC(=O)c1ccccc1`, for which the growth was 96.5% in [1]; 97.1% in assay [2]; 123% in [3]; 115% in [4]; 102% in [5]; 104% in assay [8]. In addition, the growth in [6] is 117%; in assay [7], 99.2%; in assay [9], 104%.

Take `Nc1ccn(C2OC(CO)C(O)C2F)c(=O)n1` (configuration not stated): the growth was 73.8% in assay [1]; 61.8% in assay [2]; 93.2% in assay [3]; 84.4% in assay [4]; 103% in assay [5]; 109% in [8]. Moreover, the growth in [6] was 80.4%; in assay [7], 90.8%; in [9], 73.2%.

With `Cc1ccc2nc(N)nnc2c1`, the growth in assay [1] was 95.4%; in assay [2], 112%; in assay [3], 102%; in assay [4] it was 108%; in [5] it was 93.7%; in assay [8], 109%. For the same compound, the growth is 92.7% in [6], 93.3% in assay [7] and 96% in assay [9].

Consider `CCOC(=O)c1cc(Cl)c(O)c(Cl)c1`, for which the growth was 101% in assay [1]; 100% in [2]; 108% in assay [3]; 120% in [4]; 109% in assay [5]; 96.8% in assay [8]. In addition, the figures for the growth in [6], in assay [7] and in [9] were 115%, 109% and 111%, respectively.

For `CC(=O)N(C)N=Nc1ccc(C)cc1`, the growth in [1] was 102%; in assay [2] it was 112%; in [3], 83.1%; in [4] it was 102%; in [5], 110%; in assay [8], 152%. In addition, the growth in assay [6] is 103%; in [7], 95.1%; in assay [9] it was 99.1%.

Consider `Oc1ccc2ccccc2c1CN1CCOCC1`, for which the growth in assay [1] is 97.5%; in [2], 105%; in assay [3], 113%; in assay [4], 108%; in assay [5] it was 104%; in assay [8], 106%. In addition, the growth in assay [6] was 120%; in assay [7], 112%; in assay [9], 113%.

Take `Cc1cccc2ccccc12`: the growth in [1] was 101%; in assay [2] it was 100%; in [3], 104%; in assay [4] it was 108%; in assay [5], 103%; in [8], 112%. The growth in [6] is 110%; in [7] it was 107%; in [9] it was 99.6%.

For `NC(=S)c1c(N)n(C2OC(CO)C(O)C2O)c2ncnc(N)c12` (configuration not stated), the growth in assay [2] was -10.3% (active); in [3], 3.64% (active); in [4] it was 14.5%; in assay [5] it was 5.93% (active); in assay [8], -61.2% (active); in [6] it was -54.1% (active). Also, the growth in [7] was -20.1% (active); in [9] it was -1.77% (active).

As to `c1ccc(Nc2ccccn2)nc1`, the growth was 71.2% in assay [1]; 100% in [2]; 102% in assay [3]; 100% in [4]; 114% in assay [8]; 113% in assay [7]. Moreover, in [9], the growth was 112%.

`Oc1cc2ccccc2c(-c2c(O)c(O)cc3ccccc23)c1O`: the growth in assay [1] is -33.3% (active); in assay [2], 39%; in assay [3], 51.8%; in [5], 31.7%; in assay [8] it was -47.5% (active); in assay [6], 44.9%. Further, the growth in [7] was 33.9%.

Regarding `CN(C(=S)S(=O)(=O)C12CC3CC(CC(C3)C1)C2)c1ccccc1`, the growth is 98.6% in assay [2]; 89.6% in assay [3]; 104% in assay [4]; 99.9% in [5]; 8.02% (active) in [8]; 73.7% in [6]. Further, the growth in [7] is 85%; in assay [9], 102%.

Consider `Cc1cccc(-[n+]2noc(N)n2)c1`, for which the growth was 68.5% in assay [1]; 100% in assay [2]; 99.2% in [3]; 84% in assay [4]; 86.3% in assay [5]; 77% in [6]. For the same compound, the growth was 129% in [7] and 84.8% in assay [9].

`CC(CO)(CO)C(=O)O`: the growth in assay [1] is 97.2%; in [2], 111%; in assay [3], 98.2%; in assay [5], 105%; in assay [8], 126%; in assay [6], 106%. Further, the growth was 98.8% in assay [7] and 103% in [9].
